Experimental data as given in PubChem BioAssay (NCATS).
Results filed as inconclusive are left out. Activity calls are given as the source filed them. The call rests on the fitted dose curve; in most records, active means well fitted cell-killing curve with a large enough effect; inconclusive means small, poorly fitted or top-dose-only effect, or effect the other way; inactive means flat fitted curve, though single readings scatter.

Experiments:
Test in all cases: Primary qHTS to identify gynecologic anti-cancer compounds using libraries of approved drugs and bioactive compounds (AID 1345084); further: nearly all actives have a fitted effect of over 55% in size
Details in all cases: Gynecologic cancer cell panel viability, ATPlite luminescence, 48 h; series mostly up to 57.5 µM
[1] = system: SKOV3
In short: (§1)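 In this quantitative HTS, cell killing is estimated from loss of ATP-dependent luciferase light. Cells see five compound concentrations over a 48 h exposure.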

[2] = system: Tov-21-G
In short: as §1

[3] = system: Tov112D
In short: as §1
On the % scale 0 is the no-effect control and ±100 the full control effect.

CC(=O)O[C@@H]1C[C@@H](C)[C@](O)(CCC2=CC(=O)OC2)[C@@]2(C)CCCC(C)(C)C12 (some centres undefined)
inactive: Potency [1] | Potency [2] | Potency [3]

COc1ccc(O[C@@H]2O[C@H](CO)[C@@H](O)[C@H](O)[C@H]2O)cc1OC
inactive: Potency [1] | Potency [2] | Potency [3]

COC(=O)C1=COC(OC2OC(CO)C(O)C(O)C2O)C2C(COC(=O)/C=C/c3ccc(O)cc3)C(O)C(O)C12 (centres undefined)
inactive: Potency [1] | Potency [2] | Potency [3]

CCCC/C=C\CCCCCc1cc(=O)c2ccccc2n1C
inactive: Potency [1] | Potency [2] | Potency [3]

CC(C)(O)C1CCC2(C)CCCC(C)(O)C2C1 (centres undefined)
inactive: Potency [1] | Potency [2] | Potency [3]

CCC(C)C(=O)O[C@H]1C[C@](C)(O)[C@]23OC(C)(C)[C@H](C[C@H](OC(=O)c4ccccc4)[C@]2(COC(C)=O)[C@H]1OC(=O)C(C)CC)[C@H]3OC(C)=O (some centres undefined)
inactive: Potency [1] | Potency [2] | Potency [3]

C[C@H]1[C@H](C)C[C@@H](C(=O)O)C2CC[C@]3(C)C(=CC[C@@H]4[C@@]5(C)CC[C@H](O)C(C)(C)[C@@H]5CC[C@]43C)[C@@H]21 (some centres undefined)
inactive: Potency [1] | Potency [2] | Potency [3]

COC1CC(O[C@H]2CC[C@@]3(C)C(=CC[C@]4(O)C3[C@H](O)[C@@H](O)[C@]3(C)[C@@H]([C@H](C)O)CC[C@@]34O)C2)OC(C)C1OC1CC(OC)C(OC2CC(OC)C(OC3OC(C)C(OC4OC(CO)C(O)C(O)C4O)C(OC)C3O)C(C)O2)C(C)O1 (some centres undefined)
inactive: activity change, negative = cytotoxicity [1] 1.02% [at 11.6 µM] | activity change, negative = cytotoxicity [2] -0.0649% [at 11.6 µM] | activity change, negative = cytotoxicity [3] 1.61% [at 11.6 µM]

On1ncc(C2CCNCC2)c1-c1cccc(-c2ccccc2)c1
inactive: Potency [1] | Potency [2] | Potency [3]

CCC(C)C(N)C(=O)NCCN1CCOCC1 (centres undefined)
inactive: Potency [1] | Potency [2] | Potency [3]

COc1cc(C2OCC3(O)C(c4ccc(O[C@@H]5O[C@H](CO)[C@@H](O)[C@H](O)[C@H]5O)c(OC)c4)OCC23O)ccc1O (some centres undefined)
inactive: Potency [1] | Potency [2] | Potency [3]

CC(=O)NC1C(OC2CCC3(C)C(CCC4(C)C3CC=C3C5CC(C)(C)CCC5(C(=O)O)C(O)CC34C)C2(C)C)OC(CO)C(O)C1O (centres undefined)
inactive: Potency [1] | Potency [2] | Potency [3]

CC1=C2CC(O)(C(C)(C)O)C(O[C@@H]3O[C@H](CO)[C@@H](O)[C@H](O)[C@H]3O)CC(C)C2CC1=O (some centres undefined)
inactive: Potency [1] | Potency [2] | Potency [3]

COC(=O)C1=CO[C@@H](O[C@@H]2O[C@H](CO)[C@@H](O)[C@H](O)[C@H]2O)C2C1CC(O)C2C (some centres undefined)
inactive: Potency [1] | Potency [2] | Potency [3]

O=C(Nc1ccn(Cc2c(F)cccc2C(F)(F)F)n1)c1c(F)cccc1F
inactive: activity change, negative = cytotoxicity [1] 9.68% [at 11.6 µM] | activity change, negative = cytotoxicity [2] 10.6% [at 11.6 µM] | activity change, negative = cytotoxicity [3] 3.93% [at 11.6 µM]

CN1CCc2cc(Cl)c(O)cc2[C@@H](c2cccc3c2OCC3)C1
inactive: Potency [1] | Potency [2] | Potency [3]

COc1c2ccoc2nc2c(OC)c(O[C@@H]3O[C@@H](C)[C@H](O)[C@@H](O[C@@H]4O[C@H](CO)[C@@H](O)[C@H](O)[C@H]4O)[C@H]3OC(C)=O)ccc12
inactive: Potency [1] | Potency [2] | Potency [3]

COc1cc(CCCO)ccc1O[C@@H]1O[C@H](CO)[C@@H](O)[C@H](O)[C@H]1O
inactive: Potency [1] | Potency [2] | Potency [3]

CCC(C)/C=C(C)/C=C/C(=O)C1CCC(O)C(C)(O)C1=O (centres undefined)
inactive: Potency [1] | Potency [2] | Potency [3]

CC(=O)OC1CC2(C)C(CCC(C)C23Cc2c(O)cc4c(c2O3)CNC4=O)C(C)(C)C1O (centres undefined)
inactive: Potency [1] | Potency [2] | Potency [3]

C=C1CCC2C(C)(C(=O)OC)CCCC2(C)C1CCC1=CCOC1=O (centres undefined)
inactive: Potency [1] | Potency [2] | Potency [3]

Cc1onc(-c2ccccc2Cl)c1C(=O)N(C)c1ccc(Cl)cc1
inactive: Potency [1] | Potency [2] | Potency [3]

C=C1CC[C@@]2(OC1)O[C@H]1CC3[C@@H]4CC=C5C[C@@H](O)C[C@@H](O[C@@H]6OC[C@H](O)[C@H](O)[C@H]6O[C@@H]6O[C@@H](C)[C@H](O)[C@@H](O)[C@H]6O)[C@]5(C)C4CC[C@]3(C)[C@H]1[C@@H]2C (some centres undefined)
inactive: Potency [1] | Potency [2] | Potency [3]

COC(=O)C1=CO[C@@H](O[C@@H]2O[C@H](CO)[C@@H](O)[C@H](O)[C@H]2O)[C@@H]2C(CO)=CC[C@H]12
inactive: Potency [1] | Potency [2] | Potency [3]

C=C1CCC2(OC1)OC1CC3C4CC=C5CC(O)CC(O[C@@H]6OC[C@H](OC(=O)C(O)C(C)CC)[C@H](O)[C@H]6O[C@@H]6O[C@@H](C)[C@H](O)[C@@H](O)[C@H]6O)C5(C)C4CCC3(C)C1C2C (some centres undefined)
inactive: activity change, negative = cytotoxicity [1] 6.52% [at 11.6 µM] | activity change, negative = cytotoxicity [2] 15.3% [at 11.6 µM] | activity change, negative = cytotoxicity [3] 19.2% [at 11.6 µM]

C=C1CC[C@@H]2[C@@](C)(CO[C@@H]3O[C@H](CO)[C@@H](O)[C@H](O)[C@H]3O)[C@H](O)CC[C@@]2(C)[C@@H]1CC/C(C)=C/CO[C@@H]1O[C@H](CO)[C@@H](O)[C@H](O)[C@H]1O
inactive: Potency [1] | Potency [2] | Potency [3]

C=C1C(O)C(O)C2(CC3C(C)=CCC4C(C)(C(=O)O)CCCC34C)OC2C1O (centres undefined)
inactive: Potency [1] | Potency [2] | Potency [3]

C/C=C1/[C@H](O[C@@H]2O[C@H](CO)[C@@H](O)[C@H](O)[C@H]2O)OC=C2C(=O)O[C@@H]3C[C@@H](C(C)CO)[C@H](COC(=O)C[C@H]21)[C@H]3C (some centres undefined)
inactive: Potency [1] | Potency [2] | Potency [3]

CC1(C)CC[C@]2(C(=O)O[C@@H]3O[C@H](CO)[C@@H](O)[C@H](O)[C@H]3O)CC[C@]3(C)C(=CCC4[C@@]5(C)CC[C@H](O[C@@H]6O[C@H](C(=O)O)[C@@H](O[C@@H]7O[C@H](CO)[C@@H](O)[C@H](O)[C@H]7O)[C@H](O)[C@H]6O)C(C)(C)C5CC[C@]43C)C2C1 (some centres undefined)
inactive: activity change, negative = cytotoxicity [1] 7.57% [at 11.6 µM] | activity change, negative = cytotoxicity [2] 4.63% [at 11.6 µM] | activity change, negative = cytotoxicity [3] 2.05% [at 11.6 µM]

COc1cc(-c2ccc(O)cc2)c(OC)c(O)c1C1=CC(=O)OC1CC(=O)O (centres undefined)
inactive: Potency [1] | Potency [2] | Potency [3]

O=C(Cc1ccc(Cl)cc1)Nc1cnccc1C(=O)O
inactive: Potency [1] | Potency [2] | Potency [3]

CC(C)CC(c1c(O)c(C=O)c(O)c(C=O)c1O)C1CCC(C)(O)C2CC(C(C)(C)O)CCC12C (centres undefined)
inactive: Potency [1] | Potency [2] | Potency [3]

COc1cc(/C=C/C(=O)O[C@H]2[C@H](O)[C@@H](CO)O[C@@]2(CO)O[C@H]2O[C@H](CO)[C@@H](O)[C@H](O)[C@H]2O)cc(OC)c1O
inactive: Potency [1] | Potency [2] | Potency [3]

O=C(CC1CC(c2ccc(F)cc2F)=NO1)N1CCOCC1 (centres undefined)
inactive: Potency [1] | Potency [2] | Potency [3]

CC1=C2C(=O)C=C(CO)C2[C@H]2OC(=O)[C@H](C)[C@@H]2[C@@H](OC(=O)Cc2ccc(O)cc2)C1 (some centres undefined)
inactive: Potency [1] | Potency [2] | Potency [3]

CCC[C@H](N[C@@H](C)C(=O)N1[C@H](C(=O)O)C[C@@H]2CCCC[C@@H]21)C(=O)O
inactive: Potency [1] | Potency [2] | Potency [3]

O=C(O)CC1CCC(c2ccc(NC(=O)c3nnc(Nc4ccc(F)c(F)c4)o3)cc2)CC1 (centres undefined)
inactive: Potency [1] | Potency [2] | Potency [3]

C=C1CC/C=C(/C(=O)O)CCC2C1CC2(C)C (centres undefined)
inactive: Potency [1] | Potency [2] | Potency [3]

COC(=O)C1C(c2ccc(O)cc2)C(C(=O)O)C1c1ccc(O)cc1 (centres undefined)
inactive: Potency [1] | Potency [2] | Potency [3]

C[C@H]1/C=C/C=C/C=C/C=C/C=C/[C@@H](O)[C@H](C(=O)O)[C@H](O)C[C@H](O)CCC[C@H](O)C[C@H](O)C[C@H](O)[C@@H](C)C(=O)O[C@@H]1C
inactive: Potency [1] | Potency [2] | Potency [3]

C=C1CC[C@]2(C(=O)O[C@@H]3O[C@H](CO)[C@@H](O)[C@H](O)[C@H]3O)CC[C@]3(C)C(=CCC4[C@@]5(C)C[C@H](O)[C@@H](O[C@@H]6O[C@H](C(=O)O)[C@@H](O)[C@H](O)[C@H]6O)[C@](C)(C=O)C5CC[C@]43C)C2C1 (some centres undefined)
inactive: activity change, negative = cytotoxicity [1] -9% [at 11.6 µM] | activity change, negative = cytotoxicity [2] 6.07% [at 11.6 µM] | activity change, negative = cytotoxicity [3] 5.76% [at 11.6 µM]

CCC(C)C(=O)OC[C@H]1O[C@H](O[C@H]2O[C@H](CO)[C@@H](O)[C@H](O)[C@H]2O)[C@H](O)[C@@H](O)[C@@H]1O (some centres undefined)
inactive: Potency [1] | Potency [2] | Potency [3]

O=C(O)CCc1ccc(NCc2cccc3c2CCCN3CCOc2ccccc2)cc1F
inactive: Potency [1] | Potency [2] | Potency [3]

C[C@H]1[C@H](C)CC[C@]2(C(=O)OC3OC(CO)C(O)C(O)C3O)CC[C@]3(C(=O)O)C(=CCC4[C@@]5(C)CC[C@H](O[C@@H]6O[C@@H](C)[C@H](OC7OC(CO)C(O)C(O)C7O)[C@@H](O)[C@H]6O)C(C)(C)C5CC[C@]43C)[C@H]12 (some centres undefined)
inactive: activity change, negative = cytotoxicity [1] 0% [at 11.6 µM] | activity change, negative = cytotoxicity [2] 0.351% [at 11.6 µM] | activity change, negative = cytotoxicity [3] -1.72% [at 11.6 µM]

OC[C@@]1(O)CO[C@H](OC[C@H]2O[C@@H](OC(CCCCc3ccc(O)cc3)CCc3ccc(O)cc3)[C@H](O)[C@@H](O)[C@@H]2O)[C@@H]1O (some centres undefined)
inactive: Potency [1] | Potency [2] | Potency [3]

COc1cncc(C#Cc2ccccn2)c1
inactive: Potency [1] | Potency [2] | Potency [3]

CC1(C)CC[C@]2(C(=O)O[C@@H]3O[C@H](CO)[C@@H](O)[C@H](O)[C@H]3O)[C@H](O)C[C@]3(C)C(=CCC4[C@@]5(C)CC[C@H](O[C@@H]6OC[C@@H](O)[C@H](O)[C@H]6O)[C@@](C)(C(=O)O)C5CC[C@]43C)[C@@H]2C1 (some centres undefined)
inactive: Potency [1] | Potency [2] | Potency [3]

COc1cc(/C=C/C(=O)OC[C@H]2O[C@@H](OC3OC=C(C(=O)O)C4C(O)CC(C)(O)C34)[C@H](O)[C@@H](O)[C@@H]2O)cc(OC)c1O (some centres undefined)
inactive: Potency [1] | Potency [2] | Potency [3]
